Measured values published in PubChem BioAssay (NCATS).
Records with an inconclusive call do not appear. Active and inactive are the calls of the source. The call rests on the fitted dose curve; in most records, active means well fitted inhibition curve with a large enough effect; inconclusive means small, poorly fitted or top-dose-only effect; inactive means flat fitted curve, though single readings scatter. Where a SMILES comes first, the peptide text is derived from it.

Key:
Experiment in all cases: Cytotoxic Profiling of Annotated Libraries Using Quantitative High-Throughput Screening (AID 1296008); further: nearly all actives have a fitted effect of over 60% in size
Conditions in all cases: Five cell lines viability, CellTiter-Glo ATP luminescence, 48-72 h; max response: stronger effect = lower value
[1] = tested on: CRL-7250
Procedure, shortened: (§1)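 Compounds were pin-transferred onto cells and incubated 48 or 72 hr at 37 degree Celsius, 95% humidity. CellTiter-Glo was added, plates sat 10 min at room temperature, then ATP-coupled luminescence was imaged as the viability read-out.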

[2] = tested on: HEK293
Procedure, shortened: as §1

[3] = tested on: HaCat
Procedure, shortened: as §1

[4] = tested on: KB-3-1
Procedure, shortened: as §1

[5] = tested on: NIH3T3
Procedure, shortened: as §1

Measured: max response
On the % scale 0 is the no-effect control and ±100 the full control effect.

CC1(C)CCC[C@@]2(C)[C@H]1[C@H](O)C=C(CO)[C@]2(O)CO
inactive: [1] -0.0206% | [2] -0.502% | [3] | [4] 6.19% | [5] -5.75%

Cc1onc(-c2c(Cl)cccc2Cl)c1CC(=O)NCc1ccc(OCC(F)(F)F)nc1
inactive: [1] 0.479% | [2] -15.1% | [3] 1.93% | [4] | [5]

C[C@@H]1CC[C@]2(C(=O)O)CC[C@]3(C)C(=CCC4[C@@]5(C)C[C@@H](O)[C@@H](O)C(C)(C)C5CC[C@]43C)C2[C@]1(C)O (stereo not given in full)
inactive: [1] -1.23% | [2] | [3] -10.3% | [4] 9.05% | [5] -8.5%

CC(C)(C)NS(=O)(=O)c1ccc(-c2ccc3[nH]nc(N)c3c2)cc1
inactive: [1] -6.71% | [2] -2.12% | [3] -19% | [4] 8.07% | [5]

O=C(OC1C=C(CO)C2C(OC3OC(CO)C(O)C(O)C3O)OC=CC12O)c1ccc(O)cc1 (stereo not given)
inactive: [1] 4.89% | [2] -1.34% | [3] | [4] 1.12% | [5] -4.5%

CSCC[C@H](NC(=O)[C@H](CO)NC(=O)[C@H](CCC(=O)O)NC(C)=O)C(=O)N[C@H](C=O)CC(=O)O (Ac-ESMD-aldehyde)
inactive: [1] 3.88% | [2] 0.953% | [3] | [4] 2.69% | [5] -20.7%

CCOc1ccc(-c2nn3ncccc3c2-c2ccc(S(C)(=O)=O)cc2)cc1
inactive: [1] -7.67% | [2] -11.9% | [3] | [4] 2.36% | [5] 3.39%

CCC(C)C(C(=O)O)N1Cc2c(OCC=C(C)C)c(C)c(OC)c(C(=O)O)c2C1=O (stereo not given)
inactive: [1] 0.564% | [2] -3.21% | [3] | [4] | [5] -10.1%

C=C(C)[C@@H]1CC[C@]2(C)CC[C@]3(C)C(CCC4[C@@]5(C)CC[C@H](O)C(C)(C)C5CC[C@]43C)C12 (stereo not given in full)
inactive: [1] | [2] 1.06% | [3] | [4] | [5] 2.33%

CC1CC(=O)[C@]2(O)C(C(=O)OCCc3ccc(O)cc3)=CO[C@@H](O[C@@H]3O[C@H](CO)[C@@H](O)[C@H](O)[C@H]3O)[C@H]12 (stereo not given in full)
inactive: [1] -11.7% | [2] -6.36% | [3] | [4] | [5] -59.3%

O=C(O[C@H]1[C@H](Oc2ccc(O)cc2CO)O[C@H](CO)[C@@H](O)[C@@H]1O)c1ccccc1
inactive: [1] -4.77% | [2] -1.69% | [3] | [4] | [5] 2.07%

CC(=O)O[C@@H](C[C@@H]1C=C(C)C(=O)O1)[C@H](C)[C@H]1CCC2[C@@]3(C)CC[C@H](O[C@@H]4O[C@H](CO)[C@@H](O)[C@H](O)[C@H]4O[C@@H]4O[C@@H](C)[C@H](O)[C@@H](O)[C@H]4O)C(C)(C)C3CC[C@@]2(C)[C@@]12COC(=O)C2 (stereo not given in full)
inactive: [1] | [2] -15.8% | [3] | [4] 1.23% | [5]

CC(C)=CCC[C@@](C)(O)[C@H]1CC[C@]2(C)[C@@H]1[C@H](O)CC1[C@@]3(C)CC[C@H](O[C@@H]4O[C@H](CO)[C@@H](O)[C@H](O)[C@H]4O[C@@H]4O[C@H](CO)[C@@H](O)[C@H](O)[C@H]4O)C(C)(C)[C@@H]3CC[C@]12C (stereo not given in full)
inactive: [1] 4.67% | [2] 1.62% | [3] | [4] | [5]

COC(=O)[C@@H](NC(=O)[C@H](CC(C)C)NC(=O)N(Cc1ccccc1)C[C@@H](O)[C@H](Cc1ccccc1)NC(=O)OC(C)(C)C)C(C)C
inactive: [1] | [2] 0.117% | [3] | [4] -5.6% | [5] -6.39%

CC(CCc1ccc(O)cc1)O[C@@H]1O[C@H](CO[C@@H]2OC(CO)[C@H](O)[C@H]2O)[C@@H](O)[C@H](O)[C@H]1O (stereo not given in full)
inactive: [1] -0.0719% | [2] | [3] -7.01% | [4] | [5] -1.05%

CC1=C[C@H](O)[C@H]2C(C)(C)CCC[C@]2(C)[C@@]1(O)CO
inactive: [1] -1.57% | [2] -4.11% | [3] 3.1% | [4] | [5]

CCC(C)C(=O)OC[C@H]1O[C@H](O[C@H]2O[C@H](CO)[C@@H](O)[C@H](O)[C@H]2O)[C@H](O)[C@@H](O)[C@@H]1O (stereo not given in full)
inactive: [1] | [2] 0.11% | [3] | [4] 6.74% | [5]
